Assay outcomes deposited in PubChem BioAssay by National Center for Advancing Translational Sciences (NCATS).
Only a selection was taken, and hits are over-represented in it overall.
DT40 TDP1 CPT: growth inhibition of DT40 Tdp1-/-;hTDP1 cells with camptothecin (screen for TDP1 inhibitors); AID 686979; hit rate 12% among 420,000; chicken DT40 Tdp1-/-;hTDP1 cells + 20 nM CPT, ATP luminescence, 48 h; Potency, µM (top dose mostly 46.2 µM), for inactives: at the top dose activity change, negative = growth inhibition, usual class: inhibitors; note: potency is the fitted concentration of half-maximal effect; nearly all actives have a fitted effect of over 55% in size
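Chicken DT40 Tdp1-/- cells stably complemented with human TDP1 were seeded at 400 cells/well in medium containing 20 nM camptothecin, exposed to pin-transferred compounds, and grown at 37 °C for at least 48 hr. Viability was read as ATP luminescence.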
HT1080-NT tox: kills 2HG-producing HT-1080-NT fibrosarcoma cells; HT-1080-NT fibrosarcoma viability, CellTiter-Glo ATP luminescence, 48 h; Potency, µM (top dose mostly 46.1 µM), for inactives: at the top dose activity, negative = less viability, most hits filed as cytotoxic; hit rate 1.6% among 360,000; AID 686970;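 note: NT is the 2HG producing partner of a matched IDH1 knockdown line; potency is the fitted concentration of half-maximal effect; 0% = DMSO-treated cells and -100% = media-only wells without cells; nearly all actives have a fitted effect of over 55% in size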
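HT-1080-NT fibrosarcoma cells (2HG-overproducing), 750 cells/well in RPMI with 5% FBS, dosed after 2 h and incubated 48 h at 37C. CellTiter-Glo luminescence normalized to DMSO and no-cell wells; concentration-response curves fitted and classed.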
IL1B secr inh: blocks inflammasome-driven IL-1 beta release | hit rate 4.7% among 360,000 | activity change, % at 57.5 µM | AID 743279 | THP-1 LPS/ATP IL-1B secretion, AlphaLISA, 16 h; active compounds read low; in the data active = activity change below about -50%; inconclusive = mostly about -30% to -49%
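THP-1 cells pretreated 1 hr with compounds (up to 57.5 uM final), then stimulated with LPS (250 ng/mL final) plus ATP (1.25 mM final); secreted IL-1B measured by AlphaLISA after 16 hr, decreased signal indicating inhibition.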
HT1080 IDH1KD tx: HT-1080 IDH1 knockdown cell toxicity (counter line); hit rate 2% among 360,000; Potency, µM (highest dose often 46.1 µM), without a hit: at the highest dose activity, negative = toxicity, hits mostly cytotoxic; HT-1080 IDH1 knockdown viability, ATP luminescence, 48 h;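 note: potency is the fitted concentration of half-maximal effect; 0% = DMSO wells and -100% = cell-free medium wells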
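% activity derives from luminescence (CellTiter-Glo), normalised to DMSO and no-cell wells. HT-1080-IDH1KD cells, 750/well, had 48 h compound exposure at 37 °C.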
TDP1 cell noCPT: qHTS for Inhibitors of human tyrosyl-DNA phosphodiesterase 1 (TDP1): qHTS in cells in absence of CPT. Potency, µM (series often up to 46.2 µM), without a hit: at the highest dose activity change, negative = growth inhibition, actives largely listed as inhibitors. hit rate 15% among 420,000. DT40 Tdp1-/- hTDP1 cells, no CPT, ATP luminescence, 48 h; note: potency is the fitted concentration of half-maximal effect; nearly all actives have a fitted effect of over 55% in size
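Compound effects on proliferation are scored in DT40 Tdp1-/-;hTDP1 cells in the absence of CPT. ATP levels (CellTiter-Glo luminescence) are recorded after a ≥48 hr, 37 °C incubation.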
12-LOX inh: blocks human arachidonate 12S-lipoxygenase | AID 1671190 | purified 12hLO, xylenol orange hydroperoxide absorbance | P18054 | Potency, µM (titrated, usually from 108 µM), inactives show at the top dose activity change, negative = inhibition, usual class: inhibitors | hit rate 1.1% among 580,000; note: potency is the fitted concentration of half-maximal effect
Target sequence (P18054 whole entry, looked up): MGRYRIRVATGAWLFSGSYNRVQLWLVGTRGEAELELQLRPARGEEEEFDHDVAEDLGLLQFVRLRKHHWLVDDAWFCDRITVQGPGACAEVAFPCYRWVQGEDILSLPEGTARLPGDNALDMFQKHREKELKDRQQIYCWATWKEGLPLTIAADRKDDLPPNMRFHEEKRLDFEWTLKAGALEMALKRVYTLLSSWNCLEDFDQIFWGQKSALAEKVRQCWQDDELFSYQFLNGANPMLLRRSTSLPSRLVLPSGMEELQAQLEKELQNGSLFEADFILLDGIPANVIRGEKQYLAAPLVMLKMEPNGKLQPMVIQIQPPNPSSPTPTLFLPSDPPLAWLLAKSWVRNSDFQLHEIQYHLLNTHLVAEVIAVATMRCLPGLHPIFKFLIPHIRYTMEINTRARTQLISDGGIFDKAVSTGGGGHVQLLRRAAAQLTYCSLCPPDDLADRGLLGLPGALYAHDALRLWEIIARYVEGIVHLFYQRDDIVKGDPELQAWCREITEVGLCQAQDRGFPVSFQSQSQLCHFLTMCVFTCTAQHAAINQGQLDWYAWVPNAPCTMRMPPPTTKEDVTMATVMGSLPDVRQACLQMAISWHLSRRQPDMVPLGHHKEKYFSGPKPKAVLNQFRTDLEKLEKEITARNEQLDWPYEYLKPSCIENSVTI
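Hydroperoxide product was detected by ferrous iron/xylenol orange as the 573 to 405 nm absorbance ratio. Arachidonic acid at 40 uM (final) was turned over for 30 min at room temperature by 150 nM human 12hLO, pH 7.0 Hepes buffer, after 15 min compound preincubation.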
Starred values were filed as active, the others as inactive; i = inactive; u = inconclusive; x = not tested or not shown; [ ] = another dose, or the depositor's remark. Unless noted, calls come from the whole dose curve; as a rule, active = well fitted curve in the direction sought with a large enough effect; inconclusive = small, poorly fitted or top-dose-only effect, or another doubt; inactive = no such curve, though single readings can be large; an effect the other way counts as inactive or inconclusive. Unless noted, % is set by controls: 0 for no effect and ±100 for the full control effect.

SMILES	DT40 TDP1 CPT	HT1080-NT tox	IL1B secr inh	HT1080 IDH1KD tx	TDP1 cell noCPT	12-LOX inh
COc1ccc(-c2nc(CSCC(=O)N3CCC4(CC3)OCCO4)c(C)o2)cc1OC	-27.7%	-4.4%	19.4	-12.2%	-22.7%	-24.1%
COc1cc(/C=C2\C(=O)NC(=O)N(c3ccccc3)C2=O)cc(OC)c1OC	-3.6%	10.2%	25.0	12.0%	-2.9%	u
COc1cccc(-c2cc(C(F)F)n3ncc(C#N)c3n2)c1	x	x	x	x	x	23.0%
CCCCn1c(=O)c(C(=O)Nc2ccccc2N)c(O)c2ccccc21	u	-0.6%	27.5	6.3%	23.1µM*	i
CC(=O)OC1C(=O)[C@]2(C)C(O)CC3OC[C@]3(OC(C)=O)C2[C@@H](OC(=O)c2ccccc2)[C@]2(O)CC(O)C(C)=C1C2(C)C (some centres not stated)	u	x	x	x	3.66µM*	x
Cc1cccc(C)c1Oc1nc(-c2ccccc2)ncc1S(=O)(=O)c1ccccc1	u	-3.2%	2.2	-0.1%	18.4µM*	30.2%
CCOC(=O)c1cnc2c(ccc3ccccc32)c1Nc1ccc(N(C)C)cc1	14.6µM*	x	x	x	u	u
CCCc1nc(SCC(=O)N2CCc3ccccc3C2)c2ccccc2n1	u	u	-71.8*	u	u	-16.6%[57.4 µM]
CCOC(=O)[C@]12Cc3c(cc(OC)c(OC)c3OC)[C@H]1N(C(C)C)C(=O)c1cc(OC)ccc12	9.2µM*	14.6µM*	-113.3*	18.4µM*	7.31µM*	u
CCOC(=O)c1ccc2c(c1)N(C)C(=O)c1ccccc1S2	u	4.8%	13.2	8.2%	u	x
Cc1ccc(-n2c(O)c(/C=C3/C(c4ccccc4)=Nc4ccccc43)c(=O)[nH]c2=O)cc1	5.8µM*	7.31µM*	-57.6*	u	7.31µM*	u
COC(=O)C[C@]1(C(=O)OC)CN(C#N)N(c2ccc(Cl)cc2)C12c1ccccc1-c1ccccc12	1.03µM*	10.3µM*	-105.4*	4.11µM*	0.92µM*	-26.0%
C[C@]1(O)CCC2C3CC[C@H]4C[C@@H](OC(=O)[C@@H](N)CCCCN)CC[C@]4(C)C3CC[C@@]21C (some centres not stated)	u	-2.8%	-7.6	0.1%	25.9µM*	u
CC(=Cc1csc(C)n1)[C@@H]1C[C@H]2O[C@@H]2CCC[C@H](C)[C@@H](O)[C@@H](C)C(=O)C(C)(C)[C@@H](O)CC(=O)O1	x	x	x	x	x	-5.8%[57.4 µM]
O=C(Nc1nccs1)[C@H]1CN2CCC1C[C@@H]2Cn1cc(CC2CCCCC2)nn1 (some centres not stated)	x	x	x	x	x	32.8%[176 µM]
COc1ccccc1N1CCN(CCc2c[nH]c3cc4c(cc23)OCO4)CC1	23.1µM*	-9.1%	u	u	18.4µM*	u
NC(=NCCc1ccc(I)cc1)SCCCc1cnc[nH]1	14.6µM*	x	x	x	13µM*	u
Cc1[nH]nc2c1C(c1ccc(-c3cccc(Cl)c3)o1)SCC(=O)N2 (configuration not stated)	x	x	x	x	x	-40.8%
CCCCN=C[C@]12CCC(O)CC1(O)CCC1[C@@H]2CC[C@]2(C)[C@H](C3C=CC(=O)O3)CCC12O (some centres not stated)	u	1.84µM*	-76.5*	1.46µM*	16.4µM*	12.0%
O=C1CS(=O)C2(CCNCC2)N1c1ccccc1 (configuration not stated)	x	x	x	x	x	61.6%
Cc1ccc(C)c(-n2c(C)nc3ccccc3c2=O)c1	u	u	12.6	7.1%	u	0.0%
COc1cccc(CN(C)C(=O)c2cccc(S(=O)(=O)N3CCN(c4ccccc4)CC3)c2)c1	11.6µM*	-13.8%	-14.3	-20.8%	7.31µM*	-4.1%
COc1cc2c(cc1OCc1ccc(Cl)cc1)N(Cc1ccccc1)CC21CCN(C(C)=O)CC1	x	x	x	x	x	31.6µM*
CN(C)c1nc2c(c(N3C[C@H]4CNC[C@@]4(C(=O)O)C3)n1)CCCC2	x	x	x	x	x	12.4%
Cc1ccc(NC(=O)c2cnc3sc(N4CCOCC4)nn3c2=O)cc1N(C)C	14.6µM*	x	x	x	20.6µM*	4.2%
SMILES	DT40 TDP1 CPT	HT1080-NT tox	IL1B secr inh	HT1080 IDH1KD tx	TDP1 cell noCPT	12-LOX inh
Cc1cccc(OCC(=O)N2CCN(Cc3ccc4c(c3)OCO4)CC2)c1	-3.3%	1.2%	-8.2	0.0%	u	u
CCCCn1c(=O)c(C(=O)Nc2ccccc2F)c(O)c2ccccc21	11.2%	5.3%	37.6	-0.4%	u	0.0%
C=CCN(C)C(=O)[C@H]1CN2CCC1C[C@@H]2Cn1cc(CNC)nn1 (some centres not stated)	x	x	x	x	x	83.4%[176 µM]
COP(=O)(OC)c1nc(-c2cccc3ccccc23)oc1N1CCOCC1	-15.2%	-7.2%	-10.9	-12.6%	18.4µM*	u
O=c1[nH]c(=S)[nH]c(O)c1N=Nc1ccc2c(c1)OCO2	u	-21.6%	14.7	-18.1%	-3.1%	u
CCCS(=O)(=O)Nc1ccc(=O)n2c1[C@@H]1C[C@@H](CN(C(=O)COc3ccccc3)C1)C2	x	x	x	x	x	-27.6%
Cc1cc(C)n2c(Nc3ccc4c(c3)OCCO4)c(-c3cc4ccccc4o3)nc2n1	u	-8.3%	18.6	-9.1%	20.6µM*	u
COc1cc2c(cc1OCC1CC1)NC(=O)C21CCN(C(=O)c2ccnn2C)CC1	x	x	x	x	x	-2.3%[176 µM]
Cn1nc(C2CCCNC2)n(C2CCCC2)c1=O (configuration not stated)	x	x	x	x	x	43.9%
O=c1c2ccccc2nc(-c2ccco2)n1-c1ccc(Br)cc1	11.6µM*	-13.7%	-16.7	-15.9%	16.4µM*	-3.2%
O=C(CN1CCCCC1)c1cccc(Br)c1	-3.2%	2.1%	16.7	1.8%	-19.9%	-19.9%
CC12CCC3C(CCC4(O)CC(O)CCC34C=NO)C1(O)CCC2C1=COC(=O)C1 (configuration not stated)	16.4µM*	0.82µM*	-104.1*	0.581µM*	8.2µM*	11.9%
Cc1ccccc1N1CCN(Cc2c[nH]c3ccccc23)CC1	3.66µM*	u	u	1.26µM*	6.51µM*	u
COC(=O)C1=C(C)NC(C)=C(C(=O)O[C@H]2CCN(Cc3ccccc3)C2)[C@H]1c1cccc([N+](=O)[O-])c1	u	x	x	x	23.7µM*	x
CN(C)C(=O)[C@H]1CN2CCC1C[C@@H]2Cn1cc(-c2cccc(O)c2)nn1 (some centres not stated)	x	x	x	x	x	2.1%[176 µM]
O=C(c1ccc(-c2ccccc2)c(F)c1)C1CCCN(CCO)C1 (configuration not stated)	u	u	-74.6*	u	u	-6.6%
CCC1c2cccn2-c2ccccc2CN1C(=O)Nc1ccc(F)cc1F (configuration not stated)	x	x	x	x	x	-11.3%
CCOC(=O)[C@]12Cc3cc(OC)ccc3[C@H]1N(C(C)C)C(=O)c1cc(OC)ccc12	20.6µM*	20.6µM*	-116.6*	20.6µM*	18.4µM*	u
COC(=O)C1=C(c2ccccc2OCc2ccccc2)C[C@@H]2CC[C@H]1N2C(=O)NCc1ccc(C(F)(F)F)cc1	u	-13.4%	u	-28.1%	u	6.7%
COc1cc(OC)c(/C=C2\C(=O)Nc3ccccc32)c(OC)c1	2.59µM*	u	-1.9	2.59µM*	2.59µM*	-6.3%
C=C[C@H]1CN2CC[C@H]1C[C@@H]2CNS(=O)(=O)c1ccc(C)cc1	x	x	x	x	x	-0.9%[176 µM]
